From PubChem BioAssay (NCATS)
Results filed as inconclusive are left out. Where a call stands in place of a potency, no number is given. The source made the active and inactive calls. Unless noted, calls follow the shape of the dose curve; as a rule, active = well fitted curve in the direction sought with a large enough effect; inconclusive = small, poorly fitted or top-dose-only effect, or another doubt; inactive = no such curve, though single readings can be large; an effect the other way counts as inactive or inconclusive.

Columns and labels:
[1] = P-glycoprotein substrates identified in KB-3-1 adenocarcinoma cell line, qHTS therapeutic library screen (AID 1346986); also: nearly all actives have a fitted effect of over 60% in size;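 also: potency is read from the fitted curve at half-maximal effect; potency is for cytotoxicity meaning loss of cell viability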
Outline: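 Cells seeded 500/well in DMEM/10% FCS; compounds pinned in dose-response; 72 h incubation; CellTiter-Glo added, 5 min, luminescence. KB-8-5-11 run ±tariquidar to test reversal of P-gp resistance.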

[2] = qHTS to identify inhibitors of the type 1 interferon - major histocompatibility complex class I in skeletal muscle: primary screen against the NCATS Mechanism Interrogation Plate v5.0 (MIPE) Libary (AID 1347411); also: nearly all actives have a fitted effect of over 65% in size; also: potency is read from the fitted curve at half-maximal effect
Outline: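 Luminescence from HiBiT-tagged endogenous HLA-B*08:01 served as the MHC class I read-out. CRISPR-engineered C25cl48 human myoblasts received 4.0 ng/ml IFN-beta plus compound for 24 hrs, with an 11-point, 1:3 series topping at 46 uM final.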

[3] = Primary qHTS for inhibitors of nuclear receptor binding SET domain protein 2 (NSD2) in an isogenic RCH-ACV NSD2 p.E1099K mutant (9B) (AID 1645876); also: nearly all actives have a fitted effect of over 70% in size; also: potency is read from the fitted curve at half-maximal effect
[4] = Primary qHTS for inhibitors of nuclear receptor binding SET domain protein 2 (NSD2) in an RCH-ACV wild type WT cells (2C) (AID 1645877); also: nearly all actives have a fitted effect of over 70% in size; also: potency is read from the fitted curve at half-maximal effect
[5] = biological target: Glutathione peroxidase 1 (Homo sapiens) (UniProt P07203); assay: Primary qHTS Assay for Inhibitors of Recombinant Selenoprotein Glutathione Peroxidase 1 (GPX1) (AID 1845191); also: nearly all actives have a fitted effect of over 65% in size
Outline: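 10 nM GPX1 + cpd, 30 min RT; start w/ 1 mM GSH, 0.5 mM cumene hydroperoxide, 0.5 mM NADPH, 100 nM GR, 0.01% BSA; buffer 50 mM Tris-HCl pH 7.5, 2 mM EDTA, 150 mM NaCl; Fl 340/450, 0 & 15 min.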

[6] = qHTS drug screen for cell cycle checkpoint inhibitors in PARPi-resistant BRCA-mutant ovarian cancer cell lines. (AID 1963452; calls by dose curve; also: potency is read from the fitted curve at half-maximal effect); details: PEO1/OlaR viability, CellTiter-Glo luminescence, 96 h; for Z-AUC: stronger effect = lower value
Outline: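 PEO1, PEO4 and PEO1/OlaR ovarian cancer cells, 600 per well, exposed 96 h at 37C to a dilution series. Viability read by CellTiter-Glo luminescence, normalized to DMSO and empty wells; activity summarized as Z-AUC.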

[7] = qHTS assay to identify inhibitors of the type 1 interferon - major histocompatibility complex class I in skeletal muscle: Counter screen cell viability and HiBit confirmation (AID 1347412); details: iHSKM muscle cells + IFN-b, HiBiT or CellTiter-Glo, 24 h, HiBiT; also: nearly all actives have a fitted effect of over 60% in size; also: potency is read from the fitted curve at half-maximal effect
Outline: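 Human myoblast knock-in line, 4.0 ng/ml IFN-beta stimulation, 24 h compound treatment. Endpoints: HiBiT lytic luminescence (HLA-B level) and CellTiter Glo (ATP). Dosing 12 concentrations, 3-fold steps, 46 uM highest final.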

[8] = biological target: Calcium and integrin-binding protein 1 (Homo sapiens) (UniProt Q99828); assay: Primary qHTS for Identification of Calcium Integrin Binding Protein 1 (CIB1) Competitor (AID 1508620);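 also: GST tagged CIB1 binding a fluorescein labelled alphaIIb integrin peptide tracer; top concentration of the series differs between compounds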
Outline: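 CIB1-GST (1 uM final) and compound incubated 15 min at room temperature before adding FITC-alphaIIb peptide tracer (100 nM final). Competition for binding read by fluorescence polarization (ex 480, em 540) after another 15 min at room temperature.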

[9] = biological target: N-terminal Xaa-Pro-Lys N-methyltransferase 1 (Homo sapiens) (UniProt Q9BV86); assay: Confirmatory qHTS for Inhibitors of N-terminal methyltransferase 1 (NTMT1): MTaseGlo Assay (AID 1645874); also: potency is read from the fitted curve at half-maximal effect; nearly all actives have a fitted effect of over 65% in size
Outline: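 Compounds are incubated with 125 nM NTMT1 and 100 uM SAM for 15 min before the SPKRIA peptide (1 uM) starts a 30 min room-temperature methylation. SAH is measured by coupled luciferase luminescence and curves fitted to a Hill equation.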

[10] = biological target: Catechol O-methyltransferase (Homo sapiens) (UniProt P21964); assay: Confirmatory Screen for Target Class Profiling of Small Molecule Inhibitors of Methyltransferases (AID 1745852; calls by dose curve; also: potency is read from the fitted curve at half-maximal effect); details: MTase-Glo luminescence, SAH detection, recombinant enzyme; measured here: COMT max response; stronger effect = lower value
[11] = biological target: Guanidinoacetate N-methyltransferase (Homo sapiens) (UniProt Q14353); assay: as above; details: activity change, negative = inhibition: at 57.3 µM (top of the series) unless noted
[12] = biological target: Nicotinamide N-methyltransferase (Homo sapiens) (UniProt P40261); assay: as above; details: MTase-Glo luminescence, SAH detection, recombinant enzyme; measured here: NNMT max response; stronger effect = lower value
[13] = biological target: Phenylethanolamine N-methyltransferase (Homo sapiens) (UniProt P11086); assay: as above; details: MTase-Glo luminescence, SAH detection, recombinant enzyme; measured here: PNMT max response; stronger effect = lower value
[14] = P-glycoprotein substrates identified in KB-8-5-11 adenocarcinoma cell line, qHTS therapeutic library screen (AID 1346987); also: nearly all actives have a fitted effect of over 65% in size; also: potency is read from the fitted curve at half-maximal effect
Outline: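 Steps: plate 500 KB-8-5-11 cells/well in DMEM + 10% FCS (colchicine removed); pin compounds in dose-response; incubate 72 h, 37 degree C, 5% CO2; add CellTiter-Glo, 5 min; read luminescence.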

[15] = NCATS anti-infectives library activity on HEK293 viability as a counter-qHTS vs the C. elegans viability qHTS (AID 1745854);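 also: HEK293 cells exposed to compounds for 24 hr before the viability read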
Outline: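 Compounds were acoustically plated (several concentrations, 1:5, final up to 41.7 uM), then 1500 HEK293 cells added per well and incubated 24 hr at 37C, 5% CO2. CellTiter-Glo was added and luminescence read after 10 min.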

[16] = tested on: Zika virus NS2B-NS3 protease; assay: Primary screen GU AMC qHTS for Zika virus inhibitors (AID 1347154); also: nearly all actives have a fitted effect of over 70% in size
Outline: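 Fluorogenic AMC-substrate cleavage by noncovalent NS2B-NS3 protease complex (25 nM, pH 8.0 Tris buffer with Tween 20) followed for 15 minutes at room temperature (~20% conversion). Percent inhibition from ex340/em450 signal change, fitted by 4-parameter Hill equation.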

[17] = Primary qHTS for small molecule stabilizers of the endoplasmic reticulum resident proteome: Secreted ER Calcium Modulated Protein (SERCaMP) assay (AID 1508630)
Outline: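 GLuc-SERCaMP-expressing SH-SY5Y cells, pretreated 16 h with compound, are challenged with thapsigargin to empty ER calcium stores; after 4 h, coelenterazine is added directly to the medium and luminescence is imaged.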

[18] = biological target: Phospholipid hydroperoxide glutathione peroxidase GPX4 (Homo sapiens) (UniProt P36969); assay: Primary qHTS Assay for Inhibitors of Recombinant Selenoprotein Glutathione Peroxidase 4 (GPX4) (AID 1845192); details: outcome: dose series up to 50 µM unless noted; also: nearly all actives have a fitted effect of over 65% in size
Outline: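 NADPH consumption, followed by fluorescence at 340/450 nm between 0 and 15 min, reports GPX4 activity via coupled glutathione reductase (100 nM). Enzyme 200 nM was pre-exposed to compound 30 min; 0.5 mM cumene hydroperoxide and 1 mM GSH served as substrates.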

[19] = measured here: PEO1 parental Z-AUC

Chain of Glutathione peroxidase 1 (Homo sapiens) (P07203 whole entry, looked up): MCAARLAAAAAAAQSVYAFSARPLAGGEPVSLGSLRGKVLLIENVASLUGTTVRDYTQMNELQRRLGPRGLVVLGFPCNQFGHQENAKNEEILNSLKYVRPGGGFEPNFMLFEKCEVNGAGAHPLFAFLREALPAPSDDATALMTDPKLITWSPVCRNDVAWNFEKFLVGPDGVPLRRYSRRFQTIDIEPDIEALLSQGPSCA
Chain of Calcium and integrin-binding protein 1 (Homo sapiens) (Q99828 whole entry, looked up): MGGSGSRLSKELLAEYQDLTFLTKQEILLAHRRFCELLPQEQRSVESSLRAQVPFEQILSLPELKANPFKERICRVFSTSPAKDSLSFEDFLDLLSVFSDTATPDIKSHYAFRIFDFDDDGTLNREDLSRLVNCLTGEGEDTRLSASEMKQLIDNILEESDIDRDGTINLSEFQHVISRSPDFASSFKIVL
Chain of Phenylethanolamine N-methyltransferase (Homo sapiens) (P11086 whole entry, looked up): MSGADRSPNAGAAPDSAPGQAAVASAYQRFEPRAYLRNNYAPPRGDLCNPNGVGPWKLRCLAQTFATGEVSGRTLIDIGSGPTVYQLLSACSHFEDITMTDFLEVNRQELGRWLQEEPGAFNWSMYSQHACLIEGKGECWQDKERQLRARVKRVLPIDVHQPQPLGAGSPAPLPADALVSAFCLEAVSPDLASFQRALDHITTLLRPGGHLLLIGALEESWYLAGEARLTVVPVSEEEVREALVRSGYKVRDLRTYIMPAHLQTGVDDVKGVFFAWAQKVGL
Chain of Phospholipid hydroperoxide glutathione peroxidase GPX4 (Homo sapiens) (P36969 whole entry, looked up): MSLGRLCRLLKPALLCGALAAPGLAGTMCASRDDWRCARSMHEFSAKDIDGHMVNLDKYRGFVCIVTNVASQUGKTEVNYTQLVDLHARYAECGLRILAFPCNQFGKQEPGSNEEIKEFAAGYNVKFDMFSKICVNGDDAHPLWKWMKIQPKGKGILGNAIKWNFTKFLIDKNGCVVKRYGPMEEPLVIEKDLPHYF
Chain of N-terminal Xaa-Pro-Lys N-methyltransferase 1 (Homo sapiens) (Q9BV86 whole entry, looked up): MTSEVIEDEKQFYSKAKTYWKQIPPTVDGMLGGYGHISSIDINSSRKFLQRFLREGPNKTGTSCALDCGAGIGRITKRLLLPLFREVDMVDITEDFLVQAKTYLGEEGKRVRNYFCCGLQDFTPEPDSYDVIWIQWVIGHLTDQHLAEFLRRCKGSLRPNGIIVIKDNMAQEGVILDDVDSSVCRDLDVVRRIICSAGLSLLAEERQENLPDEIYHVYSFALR
Chain of Catechol O-methyltransferase (Homo sapiens) (P21964 whole entry, looked up): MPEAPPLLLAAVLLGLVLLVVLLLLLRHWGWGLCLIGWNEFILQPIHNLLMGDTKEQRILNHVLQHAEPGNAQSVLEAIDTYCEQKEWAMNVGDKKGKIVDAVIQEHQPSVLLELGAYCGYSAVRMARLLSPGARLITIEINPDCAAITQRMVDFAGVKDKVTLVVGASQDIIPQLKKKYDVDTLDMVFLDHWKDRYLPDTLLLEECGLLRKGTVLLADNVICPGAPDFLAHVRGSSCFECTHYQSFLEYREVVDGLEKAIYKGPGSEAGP
Chain of Nicotinamide N-methyltransferase (Homo sapiens) (P40261 whole entry, looked up): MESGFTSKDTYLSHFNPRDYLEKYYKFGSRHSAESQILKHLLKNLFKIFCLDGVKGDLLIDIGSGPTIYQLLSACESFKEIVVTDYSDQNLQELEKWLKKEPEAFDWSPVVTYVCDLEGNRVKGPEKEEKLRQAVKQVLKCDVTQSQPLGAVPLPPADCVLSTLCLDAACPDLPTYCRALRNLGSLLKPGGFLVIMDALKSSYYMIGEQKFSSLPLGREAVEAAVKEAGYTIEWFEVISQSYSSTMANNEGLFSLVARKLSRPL

## Cc1ccc(Nc2ncc3c(n2)N(C)C(=O)N(c2cc(NC(=O)c4cccc(C(F)(F)F)c4)ccc2C)C3)cn1
[1]
  Potency: inactive
[2]
  Potency: 65.8 nM (active)
[3]
  Potency: 0.0332 µM (active)
[4]
  Potency: 0.059 µM (active)
[5]
  Potency: inactive
[6]
  Z-AUC: -1.89 (inactive)
[6]; [19]
  Z-AUC: -2.2
[6]; measured here: PEO4 Z-AUC
  Z-AUC: -1.4
[7]
  Potency: 394 nM (active)

## CN(Cc1nccs1)c1ncnc2ccc(-c3ccc4c(c3)OCO4)cc12
[1]
  Potency: inactive
[8]
  outcome: inactive
[9]
  Potency: 11.5 µM (active)
[10]
  activity: -82.4%
[11]
  Potency: 24.1 µM (active)
[12]
  activity: -71.7%
[13]
  activity: -84.4%
[5]
  Potency: inactive

## Oc1cccc(Nc2ccnc3cc(-c4cccc(CN5CCOCC5)c4)sc23)c1
[1]
  Potency: 7.31 µM (active)
[14]
  Potency: 8.2 µM (active)
[3]
  Potency: 1.64 µM (active)
[5]
  Potency: inactive

## COc1ccc2c(c1O)OC(C)(C)c1c-2ccc2c1C(=O)N(c1ccc(C(=O)c3ccccc3)cc1)C2=O
[1]
  Potency: inactive
[5]
  Potency: inactive

## OC[C@H]1O[C@@H](O[C@@H]2OC=C[C@H]3[C@H](O)[C@@H]4O[C@]4(CO)[C@@H]23)[C@H](O)[C@@H](O)[C@@H]1O
[1]
  Potency: inactive
[14]
  Potency: inactive
[3]
  Potency: inactive
[15]
  outcome: inactive

## COCc1c(-c2ccc(NC(=O)Nc3cc(C(F)(F)F)ccc3F)c(F)c2)c2c(N)ncnn2c1CN1CCOCC1
[1]
  Potency: 16.4 µM (active)
[2]
  Potency: 3300 nM (active)
[5]
  Potency: inactive
[6]
  Potency: 3.47 µM (active)
[6]; [19]
  Z-AUC: -1.33
[6]; measured here: PEO4 Z-AUC
  Z-AUC: -1.61
[7]; at 45.9 µM (top of the series)
  activity change, negative = inhibition: -92% (inactive)

## O=c1cc(N2CCNCC2)oc2c(-c3ccccc3)cccc12
[1]
  Potency: 7.31 µM (active)
[16]
  Potency: inactive
[17]
  Potency: inactive

## Cc1ccc(OCCSc2ncccn2)c(Br)c1
[1]
  Potency: inactive
[14]
  Potency: inactive
[3]
  Potency: inactive
[5]
  Potency: inactive

## Clc1cc(Cl)c2c(c1)N=C1CCCCCN1C2
[1]
  Potency: inactive
[3]
  Potency: inactive
[4]
  Potency: inactive
[5]
  Potency: inactive

## CCCCCCCCCCCCCCCCOCCCOP(=O)(O)COC(CO)Cn1ccc(N)nc1=O (stereo not drawn)
[1]
  Potency: 8.2 µM (active)
[2]
  Potency: inactive
[8]
  outcome: inactive
[4]
  Potency: 18.6 µM (active)
[5]
  Potency: inactive
[18]
  Potency: inactive
[6]
  Z-AUC: 0.0641 (inactive)
[6]; [19]
  Z-AUC: -0.362
[6]; measured here: PEO4 Z-AUC
  Z-AUC: -0.397

## CC(C)(N)c1cc(C(=O)N[C@@H]2CCc3ccc(Oc4ccnc5c4CCC(=O)N5)cc3C2)cc(C(F)(F)F)c1
[1]
  Potency: 18.4 µM (active)
[3]
  Potency: 11.6 µM (active)
[4]
  Potency: 14.6 µM (active)
[5]
  Potency: inactive

## COC[C@H](C)Oc1cc(O[C@@H](C)Cc2ccccc2)cc(C(=O)Nc2ccc(C(=O)O)cn2)c1
[1]
  Potency: inactive
[14]
  Potency: inactive
[3]
  Potency: inactive
[5]
  Potency: inactive

## COc1cc2c(cc1OC)/C(=C/c1ccc(O)cc1)C(=O)N2
[1]
  Potency: inactive
[14]
  Potency: inactive
[5]
  Potency: inactive

## Cc1cc(-c2nc(C(=O)Nc3cn(C4CCOCC4)nc3C(N)=O)co2)ccn1
[1]
  Potency: 16.4 µM (active)
[3]
  Potency: 9.2 µM (active)
[4]
  Potency: 16.4 µM (active)
